Only some compounds are listed: those with a hit (about 2.3% of all), similar ones and a draw of the others.
Anesthetic bind = candidate novel general anesthetic via apoferritin binding | P02791 | apoferritin/1-aminoanthracene competitive binding, fluorescence | Potency, µM (series often up to 77.5 µM), most hits filed as inhibitors | actives 0.074% (n = 350,000); note: nearly all actives have a fitted effect of over 20% in size
Target sequence (P02791 2-175 limits assumed): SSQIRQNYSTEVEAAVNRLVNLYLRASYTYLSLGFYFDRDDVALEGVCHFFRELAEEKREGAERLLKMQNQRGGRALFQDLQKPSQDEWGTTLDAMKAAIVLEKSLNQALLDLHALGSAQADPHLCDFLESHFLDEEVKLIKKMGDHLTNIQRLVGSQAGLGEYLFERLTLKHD
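Horse-spleen apoferritin (10 uM) in 50% saturated 1-aminoanthracene in PBS was incubated 10 min at room temperature with compound. Fluorescence (ex 380, em 535 nm) was normalized to free and bound 1-AMA, with concentration-response fitted by a four-parameter Hill equation.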
Nrf2 inh = blocks Nrf2 signaling; A549 ARE-Fluc reporter, luciferase luminescence, 18-24 h; AID 504444; actives 2.1% (n = 360,000); Potency, µM (top dose mostly 46 µM), hits mostly inhibitors; note: nearly all actives have a fitted effect of over 60% in size
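Two sequential reads on A549 ARE_Fluc cells exposed to compound for 18-24 h: a CellTiter-Fluor fluorescence read for viability, then a luciferase luminescence read for Nrf2/ARE activity.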
A549 viability = counter-screen for Nrf2 inhibitors: cytotoxicity in A549 cells. A549 ARE-Fluc cells, CellTiter-Fluor viability, 18-24 h. Potency, µM (titrated, usually from 46 µM), actives largely listed as inhibitors. actives 0.16% (n = 390,000)
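A549 ARE_Fluc cells in 5% FBS OPTI-MEM were exposed to compounds in concentration-response for 18-24 h at 37 deg C. Viability was read by CellTiter-Fluor fluorescence (Ex 405/Em 525) after 30 min, before the luciferase read.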
Giardia killer = Giardia lamblia killing; Giardia lamblia trophozoite viability; activity change, % at 7.66 µM, hits read low; actives 0.15% (n = 340,000); in the data active = activity change below about -80%; inconclusive = between about -30% and that limit;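 note: parasites exposed to compound for two days anaerobically before the ATP read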
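Giardia lamblia trophozoites (100 cells/well) were incubated with compounds for 48 h at 37 deg C under anaerobic conditions. Viability was read as ATP content by one-step luminescence after 15-30 min at room temperature.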
Nrf2 activator = Nrf2 pathway activation; AREc32 ARE-luciferase reporter (MCF7-derived line), luminescence, 24 h; Potency, µM (doses to about 46.1 µM), usual class: activators; actives 0.31% (n = 410,000); note: nearly all actives have a fitted effect of over 65% in size
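Luminescent ARE reporter assay in AREc32_Fluc cells: overnight plating at 37 deg C, 24 hr compound incubation, Steady-Glo added, 30 min RT before reading.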
mIDH1 inhibitor = inhibitors of human mutant IDH1 R132H | actives 0.093% (n = 390,000) | IDH1-R132H enzyme, NADPH consumption, diaphorase/resazurin fluorescence | O75874 | Potency, µM (top dose mostly 76.6 µM), usual class: inhibitors; note: nearly all actives have a fitted effect of over 65% in size
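IDH1-R132H (0.5 ug/mL) preincubated 30 min with compound, then NADPH (0.016 mM) and alpha-KG (2 mM) added; 80 min at RT, pH 7.5. Remaining NADPH coupled via diaphorase/resazurin to fluorescence (540/590 nm); concentration-response curves normalized to no-enzyme control.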
A number is an active result; – = inactive; ? = inconclusive; · = no result given; [ ] = remark or other dose. Unless noted, calls come from the whole dose curve; as a rule, active = well fitted curve in the direction sought with a large enough effect; inconclusive = small, poorly fitted or top-dose-only effect, or another doubt; inactive = no such curve, though single readings can be large; an effect the other way counts as inactive or inconclusive.

SMILES | Anesthetic bind | Nrf2 inh | A549 viability | Giardia killer | Nrf2 activator | mIDH1 inhibitor
COCCNC(=O)C1CCCN(C(=O)COc2ccc(Cl)cc2Cl)CC1 (stereo unspecified) | · | · | · | · | – | ·
CC(=O)OC[C@@H]1O[C@@H](O/N=C2/C[C@@H](O)[C@@H](O)[C@@H]3[C@@H]4C(=O)N([C@@H](C)c5ccccc5)C(=O)[C@H]4CC[C@@H]23)[C@H](OC(C)=O)[C@H](OC(C)=O)[C@@H]1OC(C)=O | –[15.3 µM] | · | · | · | · | ·
O=C1Cc2cc(S(=O)(=O)N3CCN(c4ccc(C(F)(F)F)cc4)CC3)ccc2N1 | · | ? | – | · | · | ·
FC(F)(F)c1ccc2c(c1)N1CCCC1CN2 (stereo unspecified) | – | – | – | -87 | – | –
COc1cc2ccccc2cc1C(=O)Nc1cccc(-c2nc3cc(C)c(C)cc3o2)c1 | – | ? | – | · | – | –
CCOc1ccc(NC(=O)C2CCN(S(=O)(=O)c3ccc4c(c3)NC(=O)C(C)S4)CC2)cc1 (stereo unspecified) | – | 15µM | – | – | – | –
O=C1C(Cl)=C(NCCN2CCOCC2)C(=O)c2ncccc21 | – | · | · | · | · | ·
Cc1cc(C)cc(OCC(=O)N2N=C(c3cccnc3)CC2(O)C(F)(F)F)c1 (stereo unspecified) | – | 23µM | – | – | –[9.22 µM] | –
CCOC(=O)C(CC)Sc1ccc2nnc(-c3ccc(F)cc3)n2n1 (stereo unspecified) | · | – | – | – | · | ·
CCNC(=S)NNC(=O)C(c1ccccc1)c1ccccc1 | – | – | – | – | – | –
CCc1ccc(CNc2ccc(N3CCN(C(C)=O)CC3)cc2)cc1 | – | 16µM | ? | – | – | –
CCOC(=O)c1cccc(NC(=O)Cn2c(=O)c3cccn3c3ccccc32)c1 | – | 12µM | – | · | – | –
COC(=O)CN1C(=O)CSc2ccc(S(=O)(=O)Nc3c(C)cc(C)cc3C)cc21 | – | – | – | · | – | –
Cc1ccc(-c2cn(-c3cccc(Cl)c3)c(S(=O)(=O)CC(=O)Nc3cccc(C)c3)n2)cc1 | – | –[9.27 µM] | – | · | – | –
CCOc1cc(NC(=O)CCl)c(OCC)cc1NC(=O)CCl | – | ? | – | – | 7.1µM | –
CS(=O)(=O)N(CC(=O)Nc1ccc(CC#N)cc1)c1ccc(C23CC4CC(CC(C4)C2)C3)cc1 | – | 15µM | ? | – | – | –
COCCCNC(=O)c1nn(C)c2c1CS(=O)(=O)c1ccccc1-2 | – | – | – | · | – | –
Nc1ncnc2c1ncn2[C@@H]1O[C@H](CNC(=O)OC[C@@H](N)Cc2ccccc2)[C@@H](O)[C@H]1O | · | · | · | · | – | ·
COc1ccc(CNC(=O)C2CCN(c3nnc(-n4cccc4CNc4ccc(C)cc4)s3)CC2)c(OC)c1 | – | ? | – | · | – | ·
O=[N+]([O-])c1ccc(Nc2ccccc2O)c2nonc12 | 18µM | – | – | ? | ? | –
Cc1noc(C)c1COC(=O)c1ccccc1NC(=O)Cc1ccccc1 | – | 14.6µM | · | – | – | –
COc1ccc(CCNC(=O)c2cnn(-c3ccc(F)cc3)c2C2CCN(C(=O)OC(C)(C)C)CC2)cc1OC | – | – | – | · | – | –
COc1ccc(C(=O)C[n+]2ccc(N(C)C)cc2)cc1 | – | 21µM | – | – | – | –
O=C(NCc1ccccc1F)C1CCN(Cc2cc3ccccc3n2Cc2cccc(Cl)c2)CC1 | – | · | – | · | – | –
Cc1ccc(C)c(N2CCN(CCCNC(=O)c3cnn(-c4cccc(Cl)c4)c3C3CCN(C(=O)OC(C)(C)C)CC3)CC2)c1 | – | ? | ? | · | – | –
SMILES | Anesthetic bind | Nrf2 inh | A549 viability | Giardia killer | Nrf2 activator | mIDH1 inhibitor
COc1ccc(S(=O)(=O)c2cnc3ccccc3n2)cc1 | – | – | – | – | 18µM | –
Cc1noc2ncnc(N3CCN(c4ccc(F)cc4)CC3)c12 | – | 7.31µM | – | – | – | –
c1ccc(-c2nn[nH]n2)c(Nc2cccc3c2CCCC3)c1 | – | · | · | · | · | ·
O=c1oc(CCCO)cc2ccc(C#Cc3ccsc3)cc12 | · | – | – | – | ? | –
CCOC(=O)c1ccc(N2C(=O)c3[nH]nc(-c4ccc(OCC)cc4)c3C2c2ccc(OC)cc2OC)cc1 (stereo unspecified) | – | – | – | · | – | –
CCCn1c(N)c(C(=O)CSc2nnc(Cc3cccs3)n2C2CC2)c(=O)n(C)c1=O | · | 11.6µM | – | – | – | –
COc1ccc(-n2nc([N+](=O)[O-])c(=NCCc3ccc(OC)c(OC)c3)n2O)cc1 | – | ? | – | -94 | – | –

Screening data as filed in PubChem BioAssay.
